Assay results: PubChem BioAssay
“And” between values parts separate entries of the source, which are not always exact repeats. Equal values may be shown once.

Experiments:
[1] = system: Botulinum neurotoxin type F light chain protease (Clostridium botulinum); experiment: Clostridium botulinum type F light chain protease inhibitors, microsphere substrate cleavage, validation (AID 588459); details: multiplex microsphere protease substrate cleavage assay, flow cytometry; at 10 µM; active compounds read high
[2] = target: Botulinum neurotoxin type A (Clostridium botulinum) (UniProt P0DPI0); experiment: BoNT/A light chain protease inhibitors, biochemical, multiplex microsphere flow cytometry, validation set (AID 588460); details: at 10 µM, active compounds read high
[3] = target: Lethal factor (Bacillus anthracis) (UniProt P15917); experiment: Bacillus anthracis lethal factor inhibition, microsphere flow cytometry protease assay, validation at 10 µM (AID 588461); details: multiplex microsphere protease cleavage assay, active compounds read high

Measured: inhibition

CC(=O)NC(Cc1ccccc1)C(=O)OCC(=O)c1ccccc1 (configuration not stated)
inactive: [1] -2.6% | [2] -1.5% | [3] -3.3%

COc1ccc(-c2nc(C)c(C(C)=O)n2O)cc1OC
inactive: [1] -3.6% | [2] -1.6% | [3] -3.9%

O=C(NCCN1CCN(c2ccccc2)CC1)c1cccc(Br)c1
inactive: [1] -4.4% | [2] -2.3% | [3] -6.4%

CC(=O)Oc1ccc2c(=O)c(Oc3ccccc3[N+](=O)[O-])coc2c1
inactive: [1] 0.2% | [2] -1.2% | [3] -6.2%

Cc1ccc2c(c1)C(O)(c1c(C)[nH]c3ccccc13)C(=O)N2 (configuration not stated)
inactive: [1] -4.4% | [2] -1.6% | [3] -10%

CC(NCCc1ccc(O)cc1)C(O)c1ccc(O)cc1 (configuration not stated)
inactive: [1] 1.6% | [2] -0.5% | [3] -3.1%

CCn1c(C)cc2c(c1=O)C(c1ccccc1)C(C(=O)OC)=C(N)O2 (configuration not stated)
inactive: [1] 0.3% | [2] -0.9% | [3] -3.3%

N/C(=N\OC(=O)CCCOc1ccc(Cl)cc1Cl)c1ccncc1
inactive: [1] 3.7% | [2] 0.1% | [3] 1%

Cn1cc(CN2CCN(CCO)CC2)c(-c2ccc(Oc3ccccc3)cc2)n1
inactive: [1] 2.6% | [2] 0.5% | [3] -1.5%

CCN(CC)Cc1c[nH]c2c(C(=O)OC)cccc12
inactive: [1] -0.7% | [2] 0.3% | [3] 6.7%

c1cnc2c(c1)ccc1cccnc12
inactive: [1] -1.4% | [2] -5.9% | [3] -2.3%

CC(=O)c1c(C)[nH]c(C(=O)OCc2ccccc2)c1C
inactive: [1] 2.9% | [2] 0.8% | [3] -6.6%

O=C(Cc1c[nH]c2ccccc12)OCCOC(=O)Cc1c[nH]c2ccccc12
inactive: [1] 0.9% | [2] -0.1% | [3] -5.9%

COc1ccc([C@@H]2Sc3ccccc3N(CCN(C)C)C(=O)[C@@H]2OC(C)=O)cc1
inactive: [1] -1.7% | [2] 0.1% | [3] 1%

CCCNC(=O)NS(=O)(=O)c1ccc(Cl)cc1
inactive: [1] 5.6% | [2] -0.4% | [3] -1%

CC(=O)Nc1cc(O)cc(O)c1
inactive: [1] 6.1% | [2] 0.1% | [3] -1.2%

O=[N+]([O-])c1cccc2cn[nH]c12
inactive: [1] 6.9% | [2] 3% | [3] 6.3%

Cc1cc(=O)oc(C)c1C(=O)NCCC(C)C
inactive: [1] -1.3% | [2] -0.2% | [3] 4%

O=C(O)CCCCCCNC(=O)c1cncc(O)c1
inactive: [1] -1.8% | [2] 0.2% | [3] 7.5%

COc1ccc(-c2cc(=O)oc3cc(OC(C)C(=O)O)ccc23)cc1 (configuration not stated)
inactive: [1] 0.9% | [2] 2% | [3] 9.7%

Cc1ccc(S(=O)(=O)N[C@@H](C)C(=O)N2CCC(C(=O)N3CCC[C@H]3C(=O)O)CC2)cc1
inactive: [1] 1.9% | [2] 1% | [3] -1.7%

COc1ccc2nc(S(=O)Cc3ncc(C)c(OC)c3C)[nH]c2c1 (configuration not stated)
inactive: [1] 4.3% | [2] 1.7% | [3] 5%

C=CCc1cccc2cc(C(=O)Nc3ccc(CC(=O)O)cc3)c(=O)oc12
inactive: [1] 1.3% | [2] -0.1% | [3] 0.8%

CC(C)CCn1c(N2CCc3ccccc3C2)nc2c1c(=O)[nH]c(=O)n2C
inactive: [1] -1.6% | [2] 0.3% | [3] 4%

COc1ccc2oc(-c3ccco3)cc(=O)c2c1
inactive: [1] 3% | [2] -0.8% | [3] -7%

CCc1cc2c(=O)c(-c3nc(C)cs3)c(CCCC(=O)O)oc2cc1O
inactive: [1] 1.9% | [2] -1.9% | [3] -3.9%

CC(=O)[C@@]1(O)CC[C@H]2[C@@H]3C[C@H](C)C4=CC(=O)CC[C@]4(C)[C@H]3CC[C@@]21C
inactive: [1] -1.7% | [2] -2.5% | [3] -5.5%

O=C(NC(=S)Nc1ccc(N2CCN(C(=O)c3ccccc3)CC2)cc1)c1cccs1
inactive: [1] -8.9% | [2] -3.2% | [3] -10.5%

COc1cc2c(cc1OC)C(c1cc(OC)c(OC)c(OC)c1)NCC2 (configuration not stated)
inactive: [1] 2.3% | [2] -0.2% | [3] 6.9%

S=C(NCc1ccccc1)NCc1cccc(CNC(=S)NCc2ccccc2)c1
inactive: [1] -0.9% | [2] 0.7% | [3] -2.4%

COc1cc(Cc2cnc(N)nc2N)cc(OC)c1OC
inactive: [1] 4.4% and 6.3% | [2] 0% and -0.2% | [3] -0.1% and 0.6%

CCOC(=O)C1NN=C(C(=O)c2ccccc2)C1c1ccc(Cl)cc1 (configuration not stated)
inactive: [1] 3% | [2] 1.4% | [3] 3.2%

CCN(Cc1cnn(C)c1)Cc1nc(C(c2ccccc2)c2ccccc2)no1
inactive: [1] 0.3% | [2] -2.2% | [3] -3.7%

C[C@]12CC[C@@H]3c4cc(O)c(O)cc4CC[C@H]3[C@@H]1CC[C@@H]2O
inactive: [1] -1% | [2] 1% | [3] -0.8%

CC(=O)/C=C/c1ccc(C)o1
inactive: [1] 3.8% | [2] 0.9% | [3] 3%

CC(C)COC(=O)C1C(=O)CC(C)(O)C(C(=O)OCC(C)C)C1c1cccnc1 (configuration not stated)
inactive: [1] 2.5% | [2] 0.6% | [3] 3.5%

CC(C)OC(=O)CC12CN3CN(C1)CC(CC(=O)OC(C)C)(C3)C2=O
inactive: [1] 1.8% | [2] -0.4% | [3] 6.1%

CC1(C)C(=O)OC(C(=O)c2ccc(Cl)cc2)C(C)(C)C1=O (configuration not stated)
inactive: [1] 1.9% | [2] 1.3% | [3] -3.1%

CCOc1ccc(C(=O)NC(C)C2COc3ccccc3O2)cc1 (configuration not stated)
inactive: [1] -6.8% | [2] -0.6% | [3] -4.7%

c1ccc(-c2ccc(C(c3ccccc3)n3ccnc3)cc2)cc1 (configuration not stated)
inactive: [1] -0.7% | [2] -1.3% | [3] -1.4%

COc1ccccc1C(=O)N=C1NC(=O)CC2C(=O)NCCN12 (configuration not stated)
inactive: [1] -2.8% | [2] -1.5% | [3] -5.2%

Cc1ccc(S(=O)(=O)n2ccnc2)cc1C
inactive: [1] 1.4% | [2] -0.3% | [3] -1.7%

O=C(/C=C/c1c[nH]c2ccccc12)c1cccc2ccccc12
inactive: [1] 5.1% | [2] 2.4% | [3] -6.2%

COc1ccc(CN2CCCC(C(=O)c3ccc(Cl)cc3)C2)cc1Cn1cccn1 (configuration not stated)
inactive: [1] 1.9% | [2] -0.6% | [3] 3.9%

COc1ccc2c(=O)c(-c3cnn(-c4ccccc4)c3)c(C)oc2c1
inactive: [1] -2.2% | [2] 0.9% | [3] 1.4%

C/C=C/Cn1c(SC)nc2c1c(=O)[nH]c(=O)n2C
inactive: [1] -2.2% | [2] 0.9% | [3] -3.1%

CCn1nc(C(=O)O)c(=O)c2cc3c(cc21)OCO3
inactive: [1] 5.7% | [2] 0.6% | [3] 0.2%

OC(CCCN1CCCCC1)(c1ccccc1)c1ccccc1
inactive: [1] 3.3% | [2] 0% | [3] 7.6%

O=C(CCCC(=O)OCC1CCCO1)OCC1CCCO1 (configuration not stated)
inactive: [1] 1.9% | [2] -0.9% | [3] -1.6%

COc1ccc(N2C(=O)[C@@H]3[C@H](C2=O)[C@H]2c4ccccc4C=CN2[C@@H]3C(C)=O)cc1
inactive: [1] -2.1% | [2] -0.4% | [3] -16.8%

COCCOC(=O)c1c(C)oc2ccc(OCc3cc(C(=O)OC)oc3C)cc12
inactive: [1] -0.6% | [2] -0.8% | [3] 1.6%

O=C(NCCO)c1ccc(Cl)c(Cl)c1
inactive: [1] -0.2% | [2] -0.6% | [3] -2.2%

CN1C(C(=O)Nc2ccccn2)=C(O)c2sccc2S1(=O)=O
inactive: [1] 0.5% | [2] -0.2% | [3] -1.1%

O=C(O)C1Cc2ccccc2CN1S(=O)(=O)c1ccccc1 (configuration not stated)
inactive: [1] 0.8% | [2] 0.6% | [3] -3.3%

Cc1ccccc1-c1nn(-c2ccc(F)cc2F)cc1CNCCN(C)C
inactive: [1] -1.9% | [2] -0.5% | [3] -2.9%

CN1CCCN(C(c2ccccc2)c2ccc(Cl)cc2)CC1 (configuration not stated)
inactive: [1] 3.2% | [2] -1.8% | [3] -8.8%

CCC(C)NCCOCCOc1ccc(Cl)c2ccccc12 (configuration not stated)
inactive: [1] -2.3% | [2] 1.8% | [3] -6.5%

CCOc1ccc(N2C(=O)CNC2=S)cc1
inactive: [1] -1.7% | [2] -1.5% | [3] -3.8%

O=c1[nH]c(=O)n(C2CCCO2)cc1F (configuration not stated)
inactive: [1] -5.7% | [2] -0.7% | [3] 1.8%

COc1cc(/C=C(\C#N)C(=O)N2CCc3ccccc32)ccc1O
inactive: [1] 0.6% | [2] 1.6% | [3] 0.9%

CC(C)Cc1nc(NCCN2CCOCC2)c(C#N)c2c1COC(C)(C)C2
inactive: [1] -1.6% | [2] -0.8% | [3] -3%

Cc1cccc(C2=N/C(=C\c3cccnc3)C(=O)O2)c1
inactive: [1] -1.1% | [2] 1.9% | [3] 3.7%

COc1ccc(C2C(C(=O)c3ccco3)=C(O)C(=O)N2CC2CCCO2)cc1 (configuration not stated)
inactive: [1] 1.3% | [2] 0.2% | [3] -4.2%

CC(=O)OC[C@H]1O[C@@H](Sc2cccc3cccnc23)[C@H](OC(C)=O)[C@@H](OC(C)=O)[C@H]1OC(C)=O
inactive: [1] -3.9% | [2] -0.4% | [3] 0.7%
